Source: PubChem BioAssay (NCATS)
Inconclusive results are not listed. Activity calls are given as the source filed them. The call rests on the fitted dose curve; in most records, active means well fitted inhibition curve with a large enough effect; inconclusive means small, poorly fitted or top-dose-only effect; inactive means flat fitted curve, though single readings scatter.

Tests used:
Assay in all cases: qHTS profiling for inhibitors of Plasmodium falciparum proliferation (AID 504749); further: nearly all actives have a fitted effect of over 60% in size
Conditions in all cases: P. falciparum in erythrocytes, SYBR Green DNA, 72 h; series mostly up to 28.7 µM
3D7 = system: 3D7
Method in brief: (§1)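 P. falciparum-infected erythrocytes (0.3% parasitemia, 2.5% hematocrit) incubated with compound 72 h at 37 C, 5% CO2. Parasite DNA detected by SYBR Green after lysis, overnight at room temperature; normalised to 0.29 uM artemisinin and DMSO.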

C2A = system: C2A
Method in brief: as §1

CP191 = system: CP191
Method in brief: as §1

CP192 = system: CP192
Method in brief: as §1

CP194 = system: CP194
Method in brief: as §1

CP237 = system: CP237
Method in brief: as §1

CP250 = system: CP250
Method in brief: as §1

CP256 = system: CP256
Method in brief: as §1

CP268 = system: CP268
Method in brief: as §1

CP305 = system: CP305
Method in brief: as §1

CP315 = system: CP315
Method in brief: as §1

Dd2 = system: Dd2
Method in brief: as §1

HB3 = system: HB3
Method in brief: as §1

JCK = system: JCK
Method in brief: as §1

P94_40 = system: P94_40
Method in brief: as §1

PC15 = system: PC15
Method in brief: as §1

PC49 = system: PC49
Method in brief: as §1

SC27B = system: SC27B
Method in brief: as §1

TAB113 = system: TAB113
Method in brief: as §1

TAB165 = system: TAB165
Method in brief: as §1

Measured: Potency
Potency means the concentration at half of the fitted maximal effect.

CC(C)C[C@@H](NC(=O)[C@@H](Cc1ccccc1)NC(=O)c1cnccn1)B(O)O
active: 3D7 112 nM | C2A 112 nM | CP191 100 nM | CP192 190 nM | CP194 426 nM | CP237 89.1 nM | CP250 126 nM | CP256 141 nM | CP268 135 nM | CP305 757 nM | CP315 379 nM | Dd2 112 nM | HB3 79.4 nM | JCK 141 nM | P94_40 126 nM | PC15 316 nM | PC49 158 nM | SC27B 141 nM | TAB113 100 nM | TAB165 70.8 nM

C=C[C@H]1CN2CCC1C[C@H]2[C@H](O)c1ccnc2ccc(OC)cc12 (stereo not given in full)
active: 3D7 178 nM | C2A 1120 nM | CP191 708 nM | CP192 1690 nM | CP194 1070 nM | CP237 1260 nM | CP250 1000 nM | CP256 794 nM | CP268 1510 nM | CP305 1350 nM | CP315 1690 nM | Dd2 891 nM | HB3 794 nM | JCK 10000 nM | P94_40 1000 nM | PC15 447 nM | PC49 1260 nM | SC27B 1000 nM | TAB113 708 nM | TAB165 1120 nM

CCCCN1CC(O)C(O)C(O)C1CO (stereo not given)
inactive: 3D7 | C2A | CP191 | CP192 | CP194 | CP237 | CP250 | CP256 | CP268 | CP305 | CP315 | Dd2 | HB3 | JCK | P94_40 | PC15 | PC49 | SC27B | TAB113 | TAB165

C=CCn1c(=O)n(C2OC(CO)C(O)C2O)c2nc(N)[nH]c(=O)c21 (stereo not given)
inactive: 3D7 | C2A | CP191 | CP192 | CP194 | CP237 | CP250 | CP256 | CP268 | CP305 | CP315 | Dd2 | HB3 | JCK | P94_40 | PC15 | PC49 | SC27B | TAB113 | TAB165

NC(C(=O)O)c1ccc(O)cc1 (stereo not given)
inactive: 3D7 | C2A | CP191 | CP192 | CP194 | CP237 | CP250 | CP256 | CP268 | CP305 | CP315 | Dd2 | HB3 | JCK | P94_40 | PC15 | PC49 | SC27B | TAB113 | TAB165

O=C(O)CC(O)CC(O)/C=C/c1c(C2CC2)nc2ccccc2c1-c1ccc(F)cc1 (stereo not given)
inactive: 3D7 | C2A | CP191 | CP192 | CP194 | CP237 | CP250 | CP256 | CP268 | CP305 | CP315 | Dd2 | HB3 | JCK | P94_40 | PC15 | PC49 | SC27B | TAB113 | TAB165

CCCC[C@H](O)c1ccccc1
inactive: 3D7 | C2A | CP191 | CP192 | CP194 | CP237 | CP250 | CP256 | CP268 | CP305 | CP315 | Dd2 | HB3 | JCK | P94_40 | PC15 | PC49 | SC27B | TAB113 | TAB165

O=C1[C@@H]2C[C@@H]3C[C@H]1C[C@@](O)(C3)C2
inactive: 3D7 | C2A | CP191 | CP192 | CP194 | CP237 | CP250 | CP256 | CP268 | CP305 | CP315 | Dd2 | HB3 | JCK | P94_40 | PC15 | PC49 | SC27B | TAB113 | TAB165

O=c1ccn(C2OC(COP(=O)(O)OC3C(CO)OC(n4ccc(=O)[nH]c4=O)C3O)C(O)C2O)c(=O)[nH]1 (stereo not given)
inactive: 3D7 | C2A | CP191 | CP192 | CP194 | CP237 | CP250 | CP256 | CP268 | CP305 | CP315 | Dd2 | HB3 | JCK | P94_40 | PC15 | PC49 | SC27B | TAB113 | TAB165

CC(C)(C)C(=O)OCC(=O)C1CCC2C3CCC4=CC(=O)CCC4(C)C3CCC12C (stereo not given)
inactive: 3D7 | C2A | CP191 | CP192 | CP194 | CP237 | CP250 | CP256 | CP268 | CP305 | CP315 | Dd2 | HB3 | JCK | P94_40 | PC15 | PC49 | SC27B | TAB113 | TAB165

CC[C@@H](C)C(N)C(=O)O (stereo not given in full)
inactive: 3D7 | C2A | CP191 | CP192 | CP194 | CP237 | CP250 | CP256 | CP268 | CP305 | CP315 | Dd2 | HB3 | JCK | P94_40 | PC15 | PC49 | SC27B | TAB113 | TAB165

CO/N=C(/C(=O)N[C@@H]1C(=O)N2C(C(=O)O)=C(CSc3nc(C)c(CC(=O)O)s3)CS[C@H]12)c1csc(N)n1
inactive: 3D7 | C2A | CP191 | CP192 | CP194 | CP237 | CP250 | CP256 | CP268 | CP305 | CP315 | Dd2 | HB3 | JCK | P94_40 | PC15 | PC49 | SC27B | TAB113 | TAB165

C=C1[C@@H]2CC[C@H](C2)C1(C)C
inactive: 3D7 | C2A | CP191 | CP192 | CP194 | CP237 | CP250 | CP256 | CP268 | CP305 | CP315 | Dd2 | HB3 | JCK | P94_40 | PC15 | PC49 | SC27B | TAB113 | TAB165

CCN(CC)C(=O)Nc1ccc(OC[C@H](O)CNC(C)(C)C)c(C(C)=O)c1
inactive: 3D7 | C2A | CP191 | CP192 | CP194 | CP237 | CP250 | CP256 | CP268 | CP305 | CP315 | Dd2 | HB3 | JCK | P94_40 | PC15 | PC49 | SC27B | TAB113 | TAB165

CCCCC/C(C=O)=C/c1ccccc1
inactive: 3D7 | C2A | CP191 | CP192 | CP194 | CP237 | CP250 | CP256 | CP268 | CP305 | CP315 | Dd2 | HB3 | JCK | P94_40 | PC15 | PC49 | SC27B | TAB113 | TAB165

O=c1[nH]c(=O)n(C2C[C@H](O)[C@@H](CO)O2)cc1C(F)(F)F (stereo not given in full)
inactive: 3D7 | C2A | CP191 | CP192 | CP194 | CP237 | CP250 | CP256 | CP268 | CP305 | CP315 | Dd2 | HB3 | JCK | P94_40 | PC15 | PC49 | SC27B | TAB113 | TAB165

CCN1CCN(C(=O)NC(C(=O)NC2C(=O)N3C(C(=O)O)=C(CSc4nnnn4C)CSC23)c2ccc(O)cc2)C(=O)C1=O (stereo not given)
inactive: 3D7 | C2A | CP191 | CP192 | CP194 | CP237 | CP250 | CP256 | CP268 | CP305 | CP315 | Dd2 | HB3 | JCK | P94_40 | PC15 | PC49 | SC27B | TAB113 | TAB165

Cc1ccc(Nc2ncccc2C(=O)O)cc1C
inactive: 3D7 | C2A | CP191 | CP192 | CP194 | CP237 | CP250 | CP256 | CP268 | CP305 | CP315 | Dd2 | HB3 | JCK | P94_40 | PC15 | PC49 | SC27B | TAB113 | TAB165

O=C1NC(=O)C2C3C=CC(C3)C12 (stereo not given)
inactive: 3D7 | C2A | CP191 | CP192 | CP194 | CP237 | CP250 | CP256 | CP268 | CP305 | CP315 | Dd2 | HB3 | JCK | P94_40 | PC15 | PC49 | SC27B | TAB113 | TAB165

C[C@]12CC[C@@H]3c4ccc(O)cc4CC[C@H]3[C@@H]1C[C@H](O)C2O (stereo not given in full)
inactive: 3D7 | C2A | CP191 | CP192 | CP194 | CP237 | CP250 | CP256 | CP268 | CP305 | CP315 | Dd2 | HB3 | JCK | P94_40 | PC15 | PC49 | SC27B | TAB113 | TAB165

O=C1CC[C@H](C(=O)N[C@@H]2C[C@H]2c2ccccc2)N1
inactive: 3D7 | C2A | CP191 | CP192 | CP194 | CP237 | CP250 | CP256 | CP268 | CP305 | CP315 | Dd2 | HB3 | JCK | P94_40 | PC15 | PC49 | SC27B | TAB113 | TAB165

COC(c1ccccc1)(c1ccccc1)C(Oc1nc(C)cc(C)n1)C(=O)O (stereo not given)
inactive: 3D7 | C2A | CP191 | CP192 | CP194 | CP237 | CP250 | CP256 | CP268 | CP305 | CP315 | Dd2 | HB3 | JCK | P94_40 | PC15 | PC49 | SC27B | TAB113 | TAB165

CC1(C)SC2C(NC(=O)C(C(=O)O)c3ccccc3)C(=O)N2C1C(=O)O (stereo not given)
inactive: 3D7 | C2A | CP191 | CP192 | CP194 | CP237 | CP250 | CP256 | CP268 | CP305 | CP315 | Dd2 | HB3 | JCK | P94_40 | PC15 | PC49 | SC27B | TAB113 | TAB165
